Data reported in PubChem BioAssay AID493000 (Johns Hopkins Ion Channel Center, 2010).
Out of some 1,900 compounds screened, about 390 (21%) were called active. How the calls were made is not given here. The list is a sample of the results.

experiment: nonspecific enhancement of M3R calcium signal without RGS4 – HEK293 M3R, non-induced cells, counter-screen for RGS4 inhibitor project, confirmation (AID 493000); conditions: carbachol calcium Fluo-4, at 10 µM, submaximal (EC20) carbachol stimulus; active compounds read high, buffer wells 0%, carbachol control wells 100%;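 further: RGS4 induction absent so cells express M3R without RGS4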;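 on activity (percent): higher means more calcium signal and flags a non-specific hit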

| SMILES | activity (percent) |
| --- | --- |
| Cc1ccc(/C=C2\CCn3c2nc2cc(C(=O)O)ccc2c3=O)c(C)c1 | 33% (active) |
| COc1cc(Br)cc(/C=N/c2ncn[nH]2)c1O | inactive |
| COc1ccc(/C(O)=C2/C(=O)C(=O)N(c3nc(C)c(C)s3)C2c2ccco2)cc1 (configuration not stated) | inactive |
| COc1cc(/C=C2/SC(=S)N(Cc3ccccc3)C2=O)cc(OC)c1O | inactive |
| CCC(c1nnnn1Cc1ccco1)N(Cc1cc2cc(OC)ccc2[nH]c1=O)C1CCCCC1 (configuration not stated) | inactive |
| Cc1ccc(Nc2nc(N)nc(CSc3nnc(C)s3)n2)cc1 | inactive |
| O=[N+]([O-])c1c(NCCO)cc(Sc2nc3ccccc3s2)c2nonc12 | inactive |
| Brc1ccc(-c2csc(N/N=C/c3cccnc3)n2)cc1 | inactive |
| C[C@H](NC(=O)c1nc[nH]c1C(=O)NCC(=O)OC(C)(C)C)c1ccccc1 | inactive |
| COCCCNC(=S)N(CCN(C)C)Cc1cc2cc3c(cc2[nH]c1=O)OCCO3 | inactive |
| Cc1cc(C)nc(S/C=C/C(=O)c2ccccc2)n1 | inactive |
| CC(C)c1nc(SCC(=O)Nc2cccc(C(=O)O)c2)c2c3c(sc2n1)CCCC3 | 41.5% (active) |
| Cn1c(-c2ccco2)nc2cc3ccccc3cc21 | inactive |
| COc1cc2c(cc1O)C(SC)=NC(C)(C)C2 | inactive |
| O=C(Nc1ccc(Cl)cc1)OCc1cc(-c2ccccc2)on1 | inactive |
| Cc1ccc(C)c(Cn2nnc3c(=O)[nH]c(C(=O)Nc4ccc(F)cc4)nc32)c1 | 45.5% (active) |
| C=C(C)C(=O)O[C@H]1C/C(C)=C\C(=O)/C=C(\C)[C@H](O)[C@@H]2OC(=O)C(=C)[C@@H]21 | inactive |
| CS(=O)(=O)N(CC(O)Cn1c2ccccc2c2ccccc21)c1cccc2ccccc12 (configuration not stated) | inactive |
| Nc1ccccc1SC(C[N+](=O)[O-])c1ccccc1 (configuration not stated) | inactive |
| Cc1ccsc1/C=N/n1c(=S)[nH]nc(C)c1=O | inactive |
| C=CCSc1nc2c(c(=O)[nH]1)C(C(C)C)C(C#N)=C(N)O2 (configuration not stated) | 49.5% (active) |
| Oc1ccc(/C=N/Nc2ccc(C(F)(F)F)cn2)cc1O | 34.5% (active) |

| SMILES | activity (percent) |
| --- | --- |
| CCn1c(O)c(N=NC2=NC(=O)CS2)c2cc(C)ccc21 | inactive |
| COc1ccc(/C=C/C(=O)c2ccc(OC)cc2O)cc1 | inactive |
| COc1ccc(-c2csc(Nc3ccc(O)cc3)n2)cc1 | inactive |
| CC(C)Cc1nc(Nc2ccc(S(=O)(=O)N3CCCC3)cc2)c2nnn(Cc3ccccc3)c2n1 | inactive |
| CCc1ccc(C2C(C#N)=C(N)N(N3CCOCC3)C3=C2C(=O)CC(C)(C)C3)s1 (configuration not stated) | inactive |
| COc1cc(/C=C2/C(=O)NN(c3cccc(Cl)c3)C2=O)cc(Br)c1O | 28.5% (active) |
| COc1cc(/C=C2/C(=O)ON=C2C)ccc1OCc1ccccc1F | inactive |
| Cc1cc(-c2n[nH]c(=S)n2/N=C/C(Br)=C/c2ccccc2)n[nH]1 | inactive |
| Cc1noc(NS(=O)(=O)c2ccc(N/C=C/C(=O)c3ccccc3)cc2)c1C | inactive |
| CC(=O)Nc1ccc(S(=O)(=O)Nc2nc(-c3ccc(C(C)(C)C)cc3)cs2)cc1 | 51% (active) |
| Nc1cccc(-c2cc(-c3ccccc3)nc(-c3cccc(N)c3)n2)c1 | inactive |
| CCc1nnc(NS(=O)(=O)c2ccc(N=Cc3c(C)[nH]n(-c4ccc(C)cc4)c3=O)cc2)s1 | inactive |
| CNCC(O)c1ccc(O)c(O)c1 (configuration not stated) | inactive |
| CCOC(=O)C1=NN(c2ccc(Cl)cc2)/C(=C/C2=NCCc3cc(OC)c(OC)cc32)S1 | inactive |
| Cc1ccc(S/C(=N\S(=O)(=O)c2ccc(Cl)cc2)c2ccccc2)cc1 | inactive |
| CCCCOC(=O)CNc1nnc(SCC(=O)OCC)[nH]c1=O | inactive |
| Cc1ccc(Sc2cc(N3CCOCC3)nc(-c3ccccc3)n2)cc1 | 55.5% (active) |
| c1ccc(C[C@H]2CNCCN2CCC23CC4CC(CC(C4)C2)C3)cc1 | inactive |
| Cc1nc(Nc2ccc(S(=O)(=O)N3CCCC3)cc2)c2nnn(Cc3ccccc3)c2n1 | inactive |
| Cc1ccc(NC(=O)c2c(NC(=O)CCC(=O)O)sc3c2CCCCC3)cc1 | inactive |
| O=C(O)c1ccc2c(=O)n3c(nc2c1)/C(=C/c1ccc(Cl)c([N+](=O)[O-])c1)CC3 | inactive |
| O=C(/C=C/Sc1ncn[nH]1)c1ccc(Cl)cc1 | 32.5% (active) |

| SMILES | activity (percent) |
| --- | --- |
| S=c1[nH]nc(-c2cccnc2)n1/N=C/C(Cl)=C\c1ccccc1 | inactive |
| CCOC(=O)[C@@H]1[C@H]2COc3ccc(Br)cc3[C@H]2N2C(=O)N(c3ccc(Cl)cc3)C(=O)[C@@]12C | inactive |
| O=C(/C=C/c1ccc(Cl)c([N+](=O)[O-])c1)c1ccc(O)cc1 | 43.5% (active) |
| Cc1c(NC(=O)c2coc(=O)c(Br)c2)c(=O)n(-c2ccccc2)n1C | inactive |
| O=C(NCCCc1ccccc1)C1CCC(CNc2c(N3CCCCC3)c(=O)c2=O)CC1 (configuration not stated) | inactive |
| CCOc1ccc(/C=N/NC(=O)CSc2ccccn2)cc1O | inactive |
| C#CCOc1ccc(/C=C2/C(=O)NN(c3ccccc3)C2=O)cc1OC | inactive |
| O=C(Nc1ccccc1)OCc1cc(-c2ccc(Cl)cc2)on1 | inactive |
| COc1ccc(NCc2nnc(SCc3ccccc3)n2-c2ccc(OC)cc2)cc1 | inactive |
| O=C(O)c1ccc2c(c1)C(=O)N(c1ccc(/C=C/C(=O)c3ccccc3)cc1)C2=O | 32% (active) |
| O=C(/C=C/c1ccc(Cl)c([N+](=O)[O-])c1)c1cccnc1 | 43.5% (active) |
| CNc1nc(Nc2ccc(C)c(Cl)c2)nc(N)c1[N+](=O)[O-] | inactive |
| COc1ccc(C(C[N+](=O)[O-])n2nc(C)cc2C)cc1 (configuration not stated) | inactive |
| Oc1ccc(-c2[nH]ncc2-c2nc3ccccc3s2)c(O)c1 | inactive |
| O=C(CCN1CCc2ccccc2C(O)(c2ccccc2)C1)c1ccc2c(c1)OCCO2 (configuration not stated) | 34.5% (active) |
| O=C(COC(=O)c1cccc(Br)c1)Nc1cccc2c1C(=O)c1ccccc1C2=O | inactive |
| COC(=O)C1CCN(C(=O)c2cc(=O)[nH]c3ccccc23)CC1 | inactive |
| O=S(=O)(Nc1nccs1)c1ccc2c(c1)OCCO2 | inactive |
| COC(=O)Cn1cc(/C=C/[N+](=O)[O-])c2ccccc21 | 38% (active) |
| O=C(N/N=C/c1ccccc1O)/C(=C/c1ccccc1)CCO | inactive |
| COc1ccc(OC)c(S(=O)(=O)N2CCCC(C(=O)N3CCC(C(N)=O)CC3)C2)c1 (configuration not stated) | inactive |
| CCCCC1S/C(=N/N=C/c2cccs2)NC1=O (configuration not stated) | inactive |

| SMILES | activity (percent) |
| --- | --- |
| COc1ccccc1C1C(C#N)=C(N)Oc2c1c(-c1ccccc1)nn2-c1ccccc1 (configuration not stated) | 34.5% (active) |
| C1=C(N2CCOCC2)/C(=C/c2nc3ccccc3[nH]2)CC1 | inactive |
| C=CCOc1ccc(/C=C2/C(=O)ON=C2C)cc1OCC | 32.5% (active) |
| C#CCOc1ccc(/C=C2/C(=O)ON=C2C)cc1OCC | inactive |
| O=C1NC(c2ccc(-c3ccccc3[N+](=O)[O-])o2)C(C(=O)c2ccc(Cl)cc2)C(O)(C(F)(F)F)N1 (configuration not stated) | 38.5% (active) |
| Cc1nn2c(=O)cc(COC(=O)c3ccc(NC(=O)C(C)(C)C)cc3)nc2s1 | inactive |
| O=[N+]([O-])/C=C/c1ccc2c(ccn2Cc2ccccc2)c1 | inactive |
| O=C(NCc1ccccc1)c1ccc(S(=O)(=O)Nc2cccc(C(F)(F)F)c2)cc1 | inactive |
| CCOC(=O)C1CCN(C(c2cc3cc(C)cc(C)c3[nH]c2=O)c2nnnn2C2CCCCC2)CC1 (configuration not stated) | inactive |
| COc1ccc(S(=O)(=O)Nc2ccc(O)c(Sc3nc4ccccc4s3)c2)cc1 | inactive |
| CCOc1ccc(NC(=O)C/C(C)=N/NC(=O)Cc2cccs2)cc1 | inactive |
| Cc1ccc(SC(CC(=O)c2ccc(C(C)(C)C)cc2)C(=O)O)cc1 (configuration not stated) | inactive |
| Cc1ccc(-c2c3c(=O)n(C)c(=O)n(C)c3cn2-n2cnnc2)cc1 | inactive |
| Cc1nn(C(C)C(=O)N2CCOCC2)c(=O)c2nn(-c3ccccc3)c(C)c12 (configuration not stated) | inactive |
| O=C1Nc2ccc(Br)cc2/C1=N/N=C/C1=C(N2CCOCC2)C(=C\c2ccccc2)/CC1 | 31.5% (active) |
| O=C(O)C(c1ccccc1)N1C(=O)/C(=C\c2ccc(-c3cccc(Cl)c3)o2)SC1=S (configuration not stated) | inactive |
| CCc1ccc2oc(-c3ccc(N)cc3)nc2c1 | 37.5% (active) |
| COc1ccc2c(c1OC)C(=O)OC2Nc1nc(-c2ccccc2)cs1 (configuration not stated) | inactive |
| O=C1c2ccccc2NC(c2ccc(-c3cccc(Cl)c3)o2)N1O (configuration not stated) | inactive |
| Cc1nc(-c2ccccc2)sc1C(=O)/C=C/c1ccccc1 | inactive |
| Cc1ccc(Nc2nc(N)nc(CN3CCN(Cc4ccccc4)CC3)n2)cc1Cl | inactive |
